The source of these data is the supplement of paper PMC4894684.

Molecules are shown by their SMILES. Structures can show the parent of a compound that is named as a salt. ± gives the standard deviation of the averaged measurements.

The subject of this assay is Toxoplasma gondii RH (in HFF). Description: parasite growth relative to the screen mean (all compounds = 100%); higher = less inhibition of parasite growth. Particulars: 5 µM; 72 h; oxygen 21 %. In a few lines:
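Library compounds, held as 10 mM DMSO stocks, were pinned to 5 µM final onto confluent human foreskin fibroblasts in 96-well plates. The cells were infected within 2 h with RH β-Gal–GFP Toxoplasma (MOI 1:5), grown 72 h at 21% O2, and assayed for parasite number by CPRG β-Gal using in-plate standard curves. Growth is reported relative to the screen mean, in which all compounds = 100%, averaged over two screens, and CellTiter-Blue checked uninfected host-cell viability.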
As to `CC(C)(C)OC(=O)c1ncn2c1[C@@H]1CCCN1C(=O)c1c(Br)cccc1-2` [Bretazenil], the parasite growth turned out to be 87.1 ± 5.4%.
The same measure for `COc1ccc(C(=O)N2CCCC2=O)cc1` [Aniracetam]: 97.2 ± 53%; for `CC[C@@H](CO)NC(=O)[C@@H]1C=C2c3cccc4[nH]cc(c34)C[C@H]2N(C)C1` [Methylergometrine maleate]: 177 ± 41%.
Next, `CN1[C@@H]2CC[C@H]1CC(OC(=O)N1Cc3ccccc3NC1=O)C2` (some centres undefined) [DAU 5884 hydrochloride]: 97.7 ± 16%; `CC(=O)[C@H]1CC[C@H]2[C@@H]3CC[C@H]4C[C@](C)(O)CC[C@]4(C)[C@H]3CC[C@]12C` [Ganaxolone]: 147 ± 17%.
In turn, `O=C(O)c1nn(Cc2ccc(Cl)cc2Cl)c2ccccc12` [Lonidamine] displayed a parasite growth of 77.9 ± 20%.
As to `CC(N)Cc1c[nH]c2ccc(OCc3cccs3)cc12` (centres undefined) [BW 723C86 hydrochloride], the parasite growth came out at 133 ± 3.8%.
Next, `Nc1ccncc1` [4-Aminopyridine]: 157 ± 28%; `N[C@H](C(=O)O)c1cc(O)no1` [Ibotenic acid]: 136 ± 26%.
The compound `C=C(C)CN1CC[C@@]23c4c5ccc(O)c4O[C@H]2c2[nH]c4ccccc4c2C[C@]3(O)C1C5` [SDM25N hydrochloride] yielded a parasite growth of 77.5 ± 21%.
On to `Cc1nnc2n1-c1sc(CCC(=O)N3CCOCC3)cc1C(c1ccccc1Cl)=NC2`, for which the parasite growth was found to be 132 ± 22%.
Next, `COc1cc2c(c(OC)c1OC)-c1ccc(OC)c(=O)cc1[C@@H](NC(C)=O)CC2` [Colchicine]: 115 ± 27%.
Take `CC(C)NCC(O)c1ccc(N)c(C#N)c1` (centres undefined) [Cimaterol]: the parasite growth is 130 ± 2.8%.
Next, `C[C@@]12C(=O)OC(=O)[C@]1(C)[C@H]1CC[C@@H]2O1` [Cantharidin]: 68.8 ± 46%.
